# Compounds with a hit are over-represented: about 7.3% of the library has one in this group of screens.
# FLuc counter – counter-screen for miR-21 project: firefly luciferase inhibitors or activators | purified FLuc, Km substrates, luminescence inhibition | P08659 | Potency, µM (highest dose often 57.5 µM), for the others: top-dose activity change, negative = inhibition, actives largely listed as inhibitors | AID 588342 | 360,000 tested, 6.9% active;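 further: plate controls were vehicle for no effect and reference inhibitor for full effect; nearly all actives have a fitted effect of over 55% in size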
# Target sequence (P08659 whole entry, looked up): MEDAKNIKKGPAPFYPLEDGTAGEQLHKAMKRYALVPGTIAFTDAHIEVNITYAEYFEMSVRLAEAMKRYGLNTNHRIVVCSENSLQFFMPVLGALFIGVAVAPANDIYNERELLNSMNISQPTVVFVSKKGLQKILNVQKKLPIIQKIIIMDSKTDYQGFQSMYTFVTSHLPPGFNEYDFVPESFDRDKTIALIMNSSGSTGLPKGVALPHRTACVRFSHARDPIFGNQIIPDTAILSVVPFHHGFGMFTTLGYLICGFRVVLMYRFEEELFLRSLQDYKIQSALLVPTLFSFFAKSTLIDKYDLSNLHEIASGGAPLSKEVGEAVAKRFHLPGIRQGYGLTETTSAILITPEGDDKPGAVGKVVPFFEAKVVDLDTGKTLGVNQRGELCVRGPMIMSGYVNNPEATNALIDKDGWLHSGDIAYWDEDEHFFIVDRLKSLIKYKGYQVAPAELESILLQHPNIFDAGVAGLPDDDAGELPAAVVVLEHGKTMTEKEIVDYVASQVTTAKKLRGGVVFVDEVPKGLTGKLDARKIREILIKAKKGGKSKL
#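 Purified P. pyralis luciferase, 10 nM final, with Km-level 10 uM D-luciferin and 10 uM ATP in 50 mM Tris acetate pH 7.5, 10 mM Mg acetate, 0.01% Tween-20, 0.05% BSA; 6-point qHTS titration about 60 µM downward; luminescence read.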
# ELG1 genotoxic – genotoxicity induction in ELG1-luciferase HEK293T cells. HEK293T ELG1-luciferase reporter, luminescence, 16 h. Potency, µM (top dose mostly 46 µM), for inactives: at the top dose activity change, positive = activation, hits mostly activators. 330,000 tested, 1.3% active; further: % of control where 0% means no effect; nearly all actives have a fitted effect of over 60% in size
#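 16 hr compound incubation (37 °C, 5% CO2) of HEK293T cells carrying luciferase-tagged ELG1; luciferase then measured by ONE-Glo luminescence after 30 min at RT.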
# SMN2 splice up – enhancers of SMN2 splice variant expression | HEK293 SMN2-luciferase splicing reporter, luminescence, 30-36 h | 210,000 tested, 2.8% active | Potency, µM (highest dose often 46.1 µM), inactives show at the top dose activity change, positive = activation, usual class: activators; further: % of control where 0% means no effect; nearly all actives have a fitted effect of over 55% in size
#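 qHTS luciferase splicing reporter: luminescence rises when SMN2 exon 7 is included in transfected HEK293 cells. Compound exposure lasted 30-36 h at 37C, with 4.5 mM final sodium butyrate as control, followed by a ONE-Glo read.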
# Rab9 prom act – activators of Rab9 promoter. Huh7 Rab9 promoter-luciferase reporter, luminescence, 24 h. Potency, µM (doses to about 9.22 µM), for inactives: top-dose activation, negative = inhibition, usual class: activators. 320,000 tested, 2.8% active; further: % of control where 0% means no effect; nearly all actives have a fitted effect of over 60% in size
#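 Stable Rab9-luc Huh7, 1500 cells/well, 2 h settle; cmpd in DMSO, 24 h, 37 °C/5% CO2; luciferase reagent 10 min RT; luminescence.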
# uPA surface inh – blocks generation of uPA at the cell surface | Potency, µM (highest dose often 38.3 µM), for inactives: at the top dose activity change, negative = inhibition, actives largely listed as inhibitors | cell surface uPA generation assay, qHTS | AID 540303 | 330,000 tested, 0.31% active; active means well fitted inhibition curve with a large enough effect; inconclusive means small, poorly fitted or top-dose-only effect; inactive means no such curve, though single readings can be large or run the other way; tested in mouse RAW 264.7 cells; further: on the % scale 0 is the no-effect control and ±100 the full control effect; nearly all actives have a fitted effect of over 55% in size
# NPC1 promoter act – activators of NPC1 promoter; 320,000 tested, 2.4% active; Potency, µM (top dose mostly 9.22 µM), for the others: at the highest dose activation, most hits filed as activators; Huh7 NPC1 promoter luciferase reporter, 24 h; further: % of control where 0% means no effect; nearly all actives have a fitted effect of over 60% in size
#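 Luciferase expression driven by the NPC1 promoter was measured in stably transfected Huh7 cells after a 24 h compound incubation, using a luciferase reagent and a luminescence read.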
# An asterisk follows results filed as active; ? = inconclusive; . = no result shown. Unless noted, the call rests on the fitted dose curve; in most records, active means well fitted curve in the direction sought with a large enough effect; inconclusive means small, poorly fitted or top-dose-only effect, or another doubt; inactive means no such curve, though single readings can be large; an effect the other way counts as inactive or inconclusive. Potency means the concentration at half of the fitted maximal effect.
SMILES,FLuc counter,ELG1 genotoxic,SMN2 splice up,Rab9 prom act,uPA surface inh,NPC1 promoter act
COc1cc(-c2noc(C)c2/C=C/c2ccc(C(=O)O)cc2)cc(OC)c1OC,-6%,3%,.,5%,?,-2%
O=C(O)c1ccc(-c2nc(-c3ccccc3)cs2)cc1,6µM*,7%,10µM*,1µM*,2%,1.4µM*
Cc1cnc(C)c(N2CCN(Cc3nc(-c4ccccc4)no3)CC2)n1,-3%,-1%,.,-13%,14%,0%
Cc1ccc(NC(=O)CSc2nnc(NC(=O)NC3CCCCC3)s2)cc1,0.95µM*,.,.,.,.,.
CN1CCN(c2nc(-c3ccc(Cl)s3)cs2)CC1,17µM*,15%,11%,?,1%,13%
COc1ccc(NC(=O)NCCC2=CCCCC2)cc1,?,?,13µM*,2.8µM*,-1%,4µM*
CCOC(=O)c1c(C)[nH]c(C)c1S(=O)(=O)N1CCN(C(=O)c2ccco2)CC1,4%,9%,.,1%,12%,-2%
COc1ccccc1/C=C/C=N/NC(=O)c1cccs1,11µM*,?,.,3.2µM*,2%,2.5µM*
Cc1ccc(-c2nnc(COC(=O)c3cccs3)o2)cc1,6.7µM*,?,.,21%,10%,?
Cc1noc(C)c1C(=O)N1CCC2(CCCN(c3ccccn3)C2)CC1,.,.,11%,.,.,.
CCCN1C(=O)C(O)(CC(=O)c2ccc(OC)c(OC)c2)c2ccccc21 (configuration not stated),-1%,.,2%,.,.,.
O=C(N/N=C/c1ccc(N2CCOCC2)s1)c1ccccc1Br,?,5%,15%,26%,2%,10%
COCCn1c(C(F)(F)F)ccc(NC(=O)c2ccccc2)c1=O,7.6µM*,7.3µM*,.,1.3µM*,-1%,1.4µM*
O=C1CC(c2ccccc2)Sc2nc3ccccc3n21 (configuration not stated),4.8µM*,?,?,10%,-2%,-1%
Cc1cc(C)n(-c2ccc(C(=O)Nc3cccnc3Cl)cc2)n1,-1%,-1%,-8%,14%,-13%,0%
CCC(CC)C(=O)Nc1ccc2nc(SCC(=O)N3CCCC3)sc2c1,-5%,.,.,.,.,.
C/C(=C\C(=O)Nc1cc(C)on1)c1ccccc1,12µM*,14%,?,27%,.,29%
CCCC(=O)NNC(=O)CC(=O)Nc1ccccc1C(=O)O,-2%,-1%,.,-1%,10%,-1%
O=C(O)/C=C/C(=O)Nc1nc(-c2ccc3ccccc3c2)cs1,.,.,.,.,-1%,.
O=C(Nc1nnc(S(=O)(=O)N2CCCC2)s1)c1ccccc1Cl,4.8µM*,-1%,.,1%,-6%,-1%
COc1ccc(CNC(=O)CN2C(=O)c3cccnc3Oc3ccc(C)cc32)cc1,-6%,.,.,.,.,.
CN1CCN(C(CNC(=O)C(=O)Nc2ccc(F)cc2F)c2ccc3c(c2)OCO3)CC1 (configuration not stated),-1%,.,.,.,.,.
CC(C)COc1cccc(-c2cc(C(=O)Nc3ccon3)c3ccccc3n2)c1,?,-19%,.,0%,3%,-2%
O=C1CCCC1C(O)c1ccc2ccccc2c1 (configuration not stated),.,.,-3%,.,.,.
O=C(Nc1ccc2ccccc2c1)c1ccccc1F,1.3µM*,2.6µM*,.,0.63µM*,?,0.5µM*
SMILES,FLuc counter,ELG1 genotoxic,SMN2 splice up,Rab9 prom act,uPA surface inh,NPC1 promoter act
CCOc1ccc2nc(SC3CC(=O)N(c4ccc(C)cc4)C3=O)sc2c1 (configuration not stated),4%,-1%,-92%,-5%,.,2%
COc1ccc(-c2nnc(-c3ccc(C)cc3)o2)cc1,1.9µM*,?,.,?,1%,1.6µM*
CC(=O)N1CCOc2cc(S(=O)(=O)NCc3ccccc3Cl)c(C)cc21,-10%,.,.,.,.,.
COc1ccc2nc(C)cc(C(=O)O)c2c1,-2%,2%,-6%,-6%,3%,3%
O=C(CNC(=O)c1ccccc1F)Nc1ccccc1C(F)(F)F,-2%,0%,-1%,-1%,-2%,-13%
N=c1oc2ccccc2cc1C(=O)Nc1cccc(F)c1,0.3µM*,?,.,?,11%,3.2µM*
CCN1/C(=C\C=C2\C(=O)N(c3ccccc3)C(=S)N2C)Sc2ccccc21,-18%,2%,-41%,-1%,-3%,-5%
O=C(Nc1ccc(SC(F)(F)F)cc1)c1ccccn1,0.85µM*,2.3µM*,2.2µM*,1.4µM*,-10%,?
CCCC(=O)Nc1ccc(-c2nc3cc(C)c(C)cc3o2)cc1,1.1µM*,?,11µM*,0.35µM*,-7%,0.35µM*
CCOC(=O)C1CCN(C(=O)c2cc(COc3ccc(F)cc3F)on2)CC1,13µM*,21µM*,.,2.8µM*,-7%,2.8µM*
Cc1ccc(-n2[nH]c(C)c(/C=C3/C=Nc4ccccc43)c2=O)cc1C,-2%,12%,18µM*,-1%,-7%,16%
CCOc1nc(C)ccc1-c1noc(-c2ccccc2OC)n1,24µM*,2%,-8%,7%,2%,9%
COC(=O)c1sc(NC(=O)c2ccncc2)nc1C,24µM*,4%,.,12%,-2%,-2%
CCN(CC)CCN(C(=O)c1ccco1)c1nc2ccc(Br)cc2s1,4%,.,.,.,.,.
COc1ccc2nc(NC(=O)CSc3nc4cccnc4n3C)sc2c1,-3%,-4%,-43%,-1%,6%,-4%
COc1cc(C(CC(=O)Nc2cccc(C(C)=O)c2)N2Cc3ccccc3C2=O)cc(OC)c1OC (configuration not stated),-11%,.,.,.,.,.
CCOC(=O)c1cccc2c(=O)c(C(=O)c3ccc(Cl)cc3)c(C(=O)OC)[nH]c12,-1%,0%,14%,-4%,0%,0%
COc1ccc(C(=O)Nc2nc3cc4c(cc3s2)OCO4)c(OC)c1,0.43µM*,?,.,0.79µM*,-19%,0.79µM*
O=C(O)CN1C(=O)/C(=C\c2cccc(OC(=O)c3ccco3)c2)SC1=S,24µM*,0%,.,0%,3%,4%
COc1cc(OC)cc(C(=O)Nc2cc(C)on2)c1,4%,3%,.,-2%,24%,-1%
O=C(Nc1ccc(Cn2cccn2)cc1)c1ccc(COc2ccccc2Br)cc1,17µM*,-6%,-43%,-5%,-9%,9%
N/C(Cc1cccs1)=N\OC(=O)COc1ccc(Br)cc1,?,23%,7%,5%,3%,0%
